Laboratory results taken from PubChem BioAssay AID2435 (The Scripps Research Institute Molecular Screening Center, 2010).
In all, about 320,000 compounds went through this assay and about 1,000 (0.31%) were called active. The sample as a whole holds a higher share of actives than the screen did. Values without a mark were called inactive.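 Rule for the calls: active = activation above the mean of all tested compounds plus 3 SD, cutoff set per screening run (cut at about 20% in these data); inactive = the rest.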

These compounds were tested against Oxytocin receptor (Homo sapiens) (UniProt P30559) (assay: oxytocin receptor activation by calcium flux – fluorescence, CHO-OTR cells, Fluo-8 calcium, primary screen (AID 2435;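 note: peak over basal fluorescence ratio from a 100 s FLIPR kinetic read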)). Details: Fluo-8 calcium fluorescence, at 3 µM, stronger effect = higher value, normalized: DMSO 0%, oxytocin 100%.
Oxytocin receptor (Homo sapiens), sequence (P30559 whole entry, looked up): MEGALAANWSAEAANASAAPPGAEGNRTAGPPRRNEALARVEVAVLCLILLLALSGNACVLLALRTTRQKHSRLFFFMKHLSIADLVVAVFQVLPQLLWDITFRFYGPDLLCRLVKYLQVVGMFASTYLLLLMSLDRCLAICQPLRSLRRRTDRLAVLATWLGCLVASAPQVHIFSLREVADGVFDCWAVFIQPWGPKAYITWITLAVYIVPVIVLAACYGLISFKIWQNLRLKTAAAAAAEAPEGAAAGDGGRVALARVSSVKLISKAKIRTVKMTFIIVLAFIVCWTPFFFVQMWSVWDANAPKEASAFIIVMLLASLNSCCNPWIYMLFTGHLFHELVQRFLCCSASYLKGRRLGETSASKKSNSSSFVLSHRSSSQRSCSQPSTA

Compound	activation
C=CCN(C(=O)Nc1ccc2oc(C)nc2c1)c1ccccc1	-0.77%
COC(=O)c1ccc(COC(=O)C2CCN(S(=O)(=O)c3c(Cl)cccc3Cl)CC2)o1	0.45%
Cc1cccc(OCCC(=O)Nc2cc(S(=O)(=O)N3CCCCC3)ccc2N2CCOCC2)c1	-0.97%
c1ccc(-c2cc3c(NCC4COc5ccccc5O4)ncnc3s2)cc1 (stereo not given)	-2.32%
c1ccc2c(c1)OCC(CNc1ncnc3nc[nH]c13)O2 (stereo not given)	80.8% (active)
O=C(CSc1nc2ncccc2[nH]1)Nc1ccc2c(c1)OCCO2	-2.32%
COc1ccc(NC(=O)Cn2nnc(C(=O)NCCc3ccc(OC)c(OC)c3)c2N)cc1	-0.34%
O=C(CCCN=C1NS(=O)(=O)c2ccccc21)OCC(=O)c1ccc(F)c(F)c1	30.8% (active)
N#C/C(=C/c1ccc(N2CCCCC2)o1)C(=O)NCCc1c[nH]c2ccccc12	27.2% (active)
Cc1nc(-c2ccccc2)cn2c1nc1ccccc12	-2.1%
Cc1cc(NC(=O)CCN2CCN(Cc3ccccc3)CC2)ccc1Br	23.2% (active)
CCN(Cc1ccccc1)C(=O)CSc1nc(C)cc2c1C(=O)OC2	1.04%
COc1ccc(OCCCn2cccc2/C=C2/C(=N)N3OC(C)=CC3=NC2=O)cc1	1.35%
COc1ccc(C(=O)NC(=S)NNC(=O)c2c(-c3ccccc3)noc2C)cc1	46.7% (active)
CCCC(=O)NC(=S)Nc1ccc(CN2CCOCC2)cc1	1%
COCCn1c(=O)[nH]c(=O)c2cc(C(=O)c3cc(OC)ccc3O)cnc21	-0.31%
CC1CCN(c2c(NCc3ccc(C(=O)NCc4ccccc4)cc3)c(=O)c2=O)CC1	0.21%
O=C(O)c1ccc2c3c(cccc13)C(=O)N(OS(=O)(=O)c1ccccc1)C2=O	0.06%
Nc1ncnc2c1ncn2[C@@H]1O[C@H](CNCc2cccn2-c2nccs2)[C@@H](O)[C@H]1O	-0.14%
Cc1cccn2c(=O)c(/C=C(\C#N)C(N)=O)c(N3CCCCCC3)nc12	-2.52%
CCOC(=O)C1=C(NC(=S)NC(=O)c2ccccc2)c2ccccc2CC1(C)C	25.1% (active)
Cc1ccc(C(=O)NC(=S)Nc2ccccc2C)cc1	-1.72%
CC1CCN(CCC(=O)Nc2ccccc2)CC1	-0.16%

Compound	activation
O=C(NCc1ccccc1Cl)C1CCN(c2ncnc3c2nc2n3CCCCC2)CC1	0.32%
CC1(C)Oc2ccc3ccc(=O)oc3c2/C(=N/O)C1=O	-0.3%
CC(=O)c1ccc(NC(=S)NC(=O)CC(C)C)cc1	-2.1%
CCNc1ccc(C(=O)OCC(=O)N2c3ccccc3NC(=O)C2(C)C)cc1[N+](=O)[O-]	-1.03%
CCOc1ccc(Cn2nnc(C(=O)Nc3ccc(OC)cc3OC)c2N)cc1	25.1% (active)
COc1ccc(C(=O)NNC(=S)NC(=O)c2ccccc2)cc1	55% (active)
O=C(c1cccnc1)N1CCN(S(=O)(=O)c2cccs2)CC1	0.18%
Cc1ccc(CNC(=O)c2c(-c3ccccc3)noc2C)cc1	-1.84%
CN(C)c1ccc(C=C2C(=O)OC3(CCCC3)OC2=O)cc1	3.44%
CCOc1cc(-c2cc(-c3ccc(NC(C)=O)cc3)nc(N)c2C#N)ccc1O	1.58%
CCOc1ccc(N(C(=O)c2snc(C(N)=O)c2N)C(C(=O)NCC2CCCO2)c2c[nH]c3ccccc23)cc1 (stereo not given)	1.87%
CN(C)CCN(C(=O)C1=COCCO1)c1nc2ccc(Cl)cc2s1	1.72%
CCCn1nc(C(=O)N2CCCc3ccccc32)c2ccccc2c1=O	-1.8%
CCCc1ccc(OCC(=O)NNC(=S)NC(=O)c2ccco2)cc1	31.6% (active)
COc1cc(/C=C(\C#N)c2nc3c(s2)CC(C)CC3)ccc1O (stereo not given)	12.7%
CC1=CC(C)(C)NC(=S)N1c1ccccc1	-0.69%
CN1C(=O)c2cccc3c(N)ccc(c23)C1=O	84.9% (active)
CCCCOc1ccc(CON(C(C)=O)C(C)=O)cc1Cl	-0.28%
CCOC(=O)CC1C(=O)NCCN1c1nc2c(C)cccn2c(=O)c1/C=C1\SC(=S)N(C(C)CC)C1=O (stereo not given)	23.3% (active)
C=CCSc1nc2c(c(=O)[nH]c(=O)n2C)n1Cc1ccccc1	-0.23%
O=c1c2ccccc2nc2n1C(CSCc1ccccc1)CS2 (stereo not given)	0.87%
O=C(CCc1ccccc1)Nc1ncc([N+](=O)[O-])s1	12.4%
CCc1ccc(-c2nn(-c3ccccc3C)cc2C(=O)N2CCN(C3CCS(=O)(=O)C3)CC2)cc1 (stereo not given)	2.09%

Compound	activation
CC(O)CNCCOc1cccc(Oc2ccccc2)c1 (stereo not given)	2.15%
O=c1c2ccccc2nc2n1C(CSc1ccc(Cl)cc1)CN2 (stereo not given)	25.6% (active)
Cc1nc(-c2ccc(Cl)cc2)sc1C1(C)CC(c2ccccc2F)=NO1 (stereo not given)	-0.58%
CC1(C)C2CC[C@]3(C)C(CC=C4[C@@H]5C[C@@](C)(CO)CC[C@]5(C(=O)O)CC[C@]43C)[C@@]2(C)CC[C@@H]1O (stereo not given in full)	0.42%
CCOC(=O)N1CCN(C(=O)CSc2nc(=O)n3cccc(C)c3n2)CC1	-0.13%
CC(=O)Oc1ccccc1C(=O)Nc1ncc([N+](=O)[O-])s1	20% (active)
Cc1cc(S(=O)(=O)N2CCOCC2)ccc1OCC(=O)Nc1cccc(C(F)(F)F)c1	0.91%
O=C(C1CCCO1)N(Cc1ccccc1)c1ccccc1 (stereo not given)	-1.09%
C[C@@H]1O[C@@H](OC[C@H]2O[C@@H](Oc3c(-c4ccc(O)cc4)oc4cc(O)cc(O)c4c3=O)[C@H](O)[C@@H](O)[C@@H]2O)[C@H](O)[C@H](O)[C@H]1O	-0.01%
Cc1csc2nc(O)c(C(=O)NCCN3CCOCC3)c(=O)n12	0.15%
COc1ccc(C(=O)NC(=S)NC2CCCCC2)cc1	-1.13%
Cc1ccc(CNC(=O)c2ccc3c(c2)S(=O)(=O)c2ccccc2C3=O)cc1	-0.21%
O=C(Nc1ccc2ccccc2c1)/C(=C/c1cccc(Br)c1)NC(=O)c1ccco1	0.36%
Cc1cccc(NC(=O)C(C)N2C(=O)C3C4CC(C(Br)C4Br)C3C2=O)c1 (stereo not given)	8.44%
CCOc1ccc(CCNC(=O)C2CCN(c3ccc(N4CCOCC4)nn3)CC2)cc1OCC	-0.01%
CCCCc1nc(NCCN)c(C#N)c2c1CSC(C)(C)C2	7.89%
N#C/C(=C/c1ccc(N2CCOCC2)o1)C(=O)N1CCOCC1	4.33%
CC1CN(S(=O)(=O)c2ccc(C(=O)NN3CCN(C)CC3)cc2)CC(C)O1 (stereo not given)	0.04%
NC(=O)C1=C[C@H](c2csc3ccccc23)C[C@H](OCc2ccc(CO)cc2)O1	25.9% (active)
CCCc1cc(=O)[nH]c(SCC(=O)N2CCN(S(=O)(=O)c3ccc(C)cc3C)CC2)n1	-1.06%
CCC(C(=O)Nc1ccc2c(c1)OCCO2)c1ccccc1 (stereo not given)	0.44%
CCN(CC)c1ccc(C(=O)Nn2c(C)nc3ccccc3c2=O)cc1	3.66%
CCOc1ccc(/C=C(/NC(=O)c2ccccc2)C(=O)NCCC(=O)O)cc1	0.74%

Compound	activation
CC(=O)Nc1ccc(S(=O)(=O)N(C)c2ccc(OCC(=O)OCC(=O)N3CCCCC3)cc2)cc1	0.24%
Cc1ccc(-c2cc(C(=O)NN)n[nH]2)o1	-1.85%
Cc1ccc(C)c(CN2CCC(CNC(=O)Nc3ccc(C)c(F)c3)CC2)c1	2.73%
Cc1ccc(NC(=S)NC(=O)c2ccc(-c3ccccc3)cc2)cc1	1.22%
CCC(C(=O)Nc1ccc(C(C)C)cc1)c1ccccc1 (stereo not given)	41.5% (active)
S=C(NCC1COc2ccccc2O1)Nc1ccc(Br)cc1 (stereo not given)	6.93%
Cc1ccc(-c2nn(-c3ccccc3)cc2C(=O)NC2CCC(O)CC2)cc1 (stereo not given)	0.66%
COc1cc(OC)c2ccc(=O)oc2c1C(CCN1CCN(c2ccccc2)CC1)c1ccc2c(c1)OCO2 (stereo not given)	-1.49%
CC(Oc1cccc(Cl)c1)C(=O)Nc1ccc(S(=O)(=O)Nc2ncccn2)cc1 (stereo not given)	1.17%
CN(C)CCCN(C(=O)c1ccc(S(=O)(=O)N2CCCc3ccccc32)cc1)c1nc2ccc(F)cc2s1	15.5%
O=C(Nc1ccc(-n2ccnc2P(=O)(O)c2ccccc2)cc1)c1ccccc1Br	-0.12%
O=C(c1ccco1)N1CCN(C(=O)C2CC(c3ccc(Cl)c(Cl)c3)=NO2)CC1 (stereo not given)	5.71%
Cn1cccc1C1(C(F)(F)F)NCCNC1=O (stereo not given)	1.22%
COc1cc(C(=O)NC2CCN(C)CC2)ccc1Nc1ncc2c(n1)N(C1CCC(O)CC1)CCC(=O)N2C (stereo not given)	0.79%
Nc1ccc2nc3c(=O)[nH]c(=S)[nH]c3nc2c1	35.4% (active)
CCN1/C(=C\c2ccc3ccccc3[n+]2CC)Sc2cc(C)ccc21	23.2% (active)
COc1cc(OC)c(N2CC(C(=O)Nc3cc(Cl)ccc3N3CCOCC3)CC2=O)cc1Cl (stereo not given)	10.6%
Cc1nc(CN2CCN(C(=O)CCc3nnc(Cc4c[nH]c5ccccc45)o3)CC2)cs1	-0.27%
O=C(CNC(=O)c1ccccc1)Oc1ccc([N+](=O)[O-])cc1	2.42%
Cc1nn(C)cc1C(=O)c1ccccc1	-1.25%
C=CCSc1nc(N)cc(=O)[nH]1	0.06%
